Data published in PubChem BioAssay (NCI).
The panel holds about 83,000 compounds, 20% with a hit somewhere; the sample as a whole holds those more often.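 Treatment: one concentration, 48 hours, 96-well format. Scoring: percent growth, with anything below 10 considered active.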

What was measured:
Experiment in all cases: NCI-60 one-dose screen, 48 h (100 = growth as untreated, 0 = no growth, -100 = all killed)
Conditions in all cases: 10 µM
NCI-H23 lung = tested on: NCI-H23 lung
NCI-H226 lung = tested on: NCI-H226 lung
NCI-H322M lung = tested on: NCI-H322M lung
HOP-62 NSCLC = tested on: HOP-62 NSCLC
HOP-92 NSCLC = tested on: HOP-92 NSCLC
NCI-H522 lung = tested on: NCI-H522 lung
A549/ATCC NSCLC = tested on: A549/ATCC NSCLC
786-0 renal = tested on: 786-0 renal
COLO 205 colon = tested on: COLO 205 colon
DU-145 prostate = tested on: DU-145 prostate
K-562 leukemia = tested on: K-562 leukemia
MALME-3M melanoma = tested on: MALME-3M melanoma
MDA-MB-231 breast = tested on: MDA-MB-231 breast
RXF 393 renal = tested on: RXF 393 renal
SF-268 CNS = tested on: SF-268 CNS
SF-295 CNS = tested on: SF-295 CNS
SF-539 CNS = tested on: SF-539 CNS
UACC-257 melanoma = tested on: UACC-257 melanoma
M14 melanoma = tested on: M14 melanoma
NCI-H460 lung = tested on: NCI-H460 lung

Measured: growth

C#C[C@H]1CCCCCC1O (stereo not given in full)
inactive: NCI-H23 lung 95.7% | NCI-H226 lung 96.5% | NCI-H322M lung 104% | HOP-62 NSCLC 105% | HOP-92 NSCLC 87% | NCI-H522 lung 94.8% | A549/ATCC NSCLC 105% | 786-0 renal 103% | COLO 205 colon 111% | DU-145 prostate 110% | K-562 leukemia 101% | MALME-3M melanoma 104% | MDA-MB-231 breast 102% | RXF 393 renal 103% | SF-268 CNS 105% | SF-295 CNS 108% | SF-539 CNS 106% | UACC-257 melanoma 107% | M14 melanoma 107%

Cc1ccc(C)n1-c1ccsc1C(=O)NNC(=O)CCl
inactive: NCI-H23 lung 85.1% | NCI-H226 lung 80.1% | NCI-H322M lung 99.7% | HOP-62 NSCLC 101% | HOP-92 NSCLC 97.4% | NCI-H522 lung 79.5% | A549/ATCC NSCLC 96.6% | 786-0 renal 80.4% | COLO 205 colon 122% | DU-145 prostate 105% | K-562 leukemia 96.3% | MALME-3M melanoma 86.7% | RXF 393 renal 101% | SF-295 CNS 103% | SF-539 CNS 101% | UACC-257 melanoma 91.3% | M14 melanoma 77.8%

Sc1ccc(Nc2c3ccccc3nc3ccccc23)cc1
inactive: NCI-H23 lung 73% | NCI-H226 lung 91.2% | NCI-H322M lung 74.6% | HOP-62 NSCLC 92.4% | HOP-92 NSCLC 76.9% | NCI-H522 lung 40.9% | A549/ATCC NSCLC 61% | 786-0 renal 95.5% | COLO 205 colon 38.9% | DU-145 prostate 104% | K-562 leukemia 32% | MALME-3M melanoma 86% | MDA-MB-231 breast 98% | SF-268 CNS 102% | SF-295 CNS 26.5% | SF-539 CNS 95.5% | UACC-257 melanoma 68.1% | M14 melanoma 96.8%

COC(=O)/C=C/C(=O)NC(N)=O
inactive: NCI-H23 lung 94.7% | NCI-H226 lung 94.1% | NCI-H322M lung 107% | HOP-62 NSCLC 98.8% | NCI-H460 lung 105% | 786-0 renal 103% | COLO 205 colon 105% | DU-145 prostate 105% | K-562 leukemia 105% | MALME-3M melanoma 97.4% | MDA-MB-231 breast 108% | RXF 393 renal 95.2% | SF-268 CNS 104% | SF-295 CNS 95.2% | SF-539 CNS 96.8% | M14 melanoma 106%

CCC(C#N)(CC)c1ccccc1
inactive: NCI-H23 lung 99.5% | NCI-H226 lung 99.3% | NCI-H322M lung 99.4% | HOP-62 NSCLC 92.9% | NCI-H460 lung 104% | A549/ATCC NSCLC 111% | COLO 205 colon 106% | DU-145 prostate 109% | K-562 leukemia 97.1% | MALME-3M melanoma 121% | MDA-MB-231 breast 97.4% | RXF 393 renal 115% | SF-268 CNS 99.3% | SF-295 CNS 113% | SF-539 CNS 113% | UACC-257 melanoma 104%

C#CCSc1nnnn1-c1ccc(Br)c(C)c1
inactive: NCI-H23 lung 89.7% | NCI-H226 lung 74.6% | NCI-H322M lung 107% | HOP-62 NSCLC 102% | HOP-92 NSCLC 69.9% | NCI-H522 lung 71.1% | A549/ATCC NSCLC 92.8% | 786-0 renal 89.1% | COLO 205 colon 135% | DU-145 prostate 107% | K-562 leukemia 86.3% | MALME-3M melanoma 112% | MDA-MB-231 breast 98.4% | RXF 393 renal 68.3% | SF-268 CNS 99.2% | SF-295 CNS 103% | SF-539 CNS 89% | UACC-257 melanoma 83.5% | M14 melanoma 94.8%

Cc1cc(N)ccc1-c1ccc(N)cc1C
inactive: NCI-H23 lung 92.8% | NCI-H226 lung 102% | NCI-H322M lung 104% | HOP-62 NSCLC 89.9% | HOP-92 NSCLC 47.6% | NCI-H522 lung 96.9% | A549/ATCC NSCLC 92.8% | 786-0 renal 101% | COLO 205 colon 103% | DU-145 prostate 110% | K-562 leukemia 106% | MALME-3M melanoma 120% | MDA-MB-231 breast 106% | RXF 393 renal 108% | SF-268 CNS 103% | SF-295 CNS 99.2% | SF-539 CNS 93.8% | UACC-257 melanoma 80.7% | M14 melanoma 94.7%

Cc1ccc(CCCC(=O)O)c(C)c1
inactive: NCI-H23 lung 103% | NCI-H226 lung 93.4% | NCI-H322M lung 102% | HOP-62 NSCLC 95.7% | NCI-H460 lung 102% | 786-0 renal 99.4% | DU-145 prostate 107% | K-562 leukemia 97.8% | MALME-3M melanoma 105% | MDA-MB-231 breast 108% | RXF 393 renal 100% | SF-268 CNS 104% | SF-295 CNS 98.5% | SF-539 CNS 96.5% | M14 melanoma 107%

CC(=O)NCc1cc(C)c(C)cc1C
inactive: NCI-H23 lung 102% | NCI-H226 lung 93.4% | NCI-H322M lung 92% | HOP-62 NSCLC 106% | NCI-H460 lung 104% | 786-0 renal 97.8% | COLO 205 colon 94.2% | DU-145 prostate 104% | K-562 leukemia 94.2% | MALME-3M melanoma 88.7% | MDA-MB-231 breast 110% | RXF 393 renal 103% | SF-268 CNS 95.7% | SF-295 CNS 103% | SF-539 CNS 102% | M14 melanoma 105%
